Bioassay records from PubChem.
Spn DPM-DC inh = blocks S. pneumoniae diphosphomevalonate decarboxylase. purified DPM-DC, PK/LDH coupled NADH fluorescence. calls only at 10 µM. 65,000 tested, 0.49% active;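 active = the 320 compounds with the highest percent inhibition in the single-dose primary screen, excluding strongly autofluorescent ones, cut at about 32% in these data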;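 also: kinetic rate of NADH fluorescence loss reporting ADP formed by the decarboxylase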
Spn PMK inh = inhibitors of Streptococcus pneumoniae phosphomevalonate kinase. 65,000 tested, 0.49% active. purified PMK, PK/LDH-coupled NADH absorbance 340 nm. inhibition, % at 10 µM. AID 539;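 active = top-ranked compounds by inhibition in the single 10 µM screen, taking a fixed number of the strongest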
Autofluor 339 = intrinsic fluorescence of library compounds, ex339/em460 – biochemical, MLSMR library, data from DPM-DC assay, artefact control, profiling panel; compound autofluorescence, ex339/em460 nm, NADH buffer; active compounds read high; 1 = no-compound wells, NADH background; fluorescence fold increase at 10 µM; 65,000 tested, 5.5% active; AID 709;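 active = at 10 µM, mean starting fluorescence two-fold or more over control wells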;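 also: signal is the first read of a kinetic run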
MK inhibit = blocks S. pneumoniae mevalonate kinase. purified MK, PK/LDH-coupled NADH absorbance 340 nm. AID 555. inhibition, % at 10 µM. 65,000 tested, 0.48% active;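 active = ranked among the strongest by inhibition in the single 10 µM screen, a fixed top-ranked set picked for dose follow-up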
Abs 340nm = compounds absorbing at 340 nm | compound absorbance at 340 nm, fold over control | fold change at 10 µM | 65,000 tested, under 10 active | AID 708;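 active = at 10 µM dose, initial 340 nm absorbance at least 2 fold that of control wells; inactive = change under 2 fold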;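 also: initial absorbance extrapolated from kinetic A340 decline of NADH oxidation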
NADH enzymes = blocks coupling enzymes of NAD/NADH assays. coupled PK/LDH NADH assays, four targets. IC50, µM (titrated, usually from 10 µM). 65,000 tested, 0.02% active;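 active = single-dose screening hits from any of four coupled enzyme assays that gave an IC50 when retested across doses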;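 also: the DPM-DC format reads NADH fluorescence rather than 340 nm absorbance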
Numbers stand for hits; – = inactive; · = no result shown. Hits are enriched below; roughly 6.5% of the tested compounds scored in any of these assays.

SMILES	Spn DPM-DC inh	Spn PMK inh	Autofluor 339	MK inhibit	Abs 340nm	NADH enzymes
O=C(c1ccco1)N1CCN(c2ncnc3c2[nH]c2ccc(Br)cc23)CC1	–	–	–	–	–	–
CC(=O)COc1ccc2c3c(c(=O)oc2c1C)CCCCC3	·	–	3.8	–	–	–
CCOC(=O)CSc1n[nH]c(-c2cccnc2)n1	–	25	–	–	–	–
N#Cc1nc(-c2cccc3ccccc23)oc1N1CCCCC1	·	–	3.7	–	–	–
CCOc1cc(S(=O)(=O)NCc2ccccn2)c(C)cc1C	–	–	–	–	–	–
Cc1ccc(C)c(/C(O)=C2/C(=O)C(=O)N(CCN3CCOCC3)C2c2ccco2)c1 (stereo not given)	–	–	–	–	–	–
CCOc1ccc2nc(N3CCOCC3)nc(C)c2c1	·	–	3.8	–	–	–
Cc1ccccc1Cn1cc(NC(=O)c2noc3c2CC(C(C)(C)C)CC3)cn1 (stereo not given)	–	–	–	–	–	2.58µM
CCN1CCCC1CNC(=O)c1nn(-c2ccc(C)cc2)c(=O)c2c1c1ccccc1n2C (stereo not given)	–	–	2.7	–	–	–
CN(Cc1ccccc1)c1oc(-c2ccco2)nc1C#N	·	–	3.9	–	–	–
CN(CCC(=O)Nc1ccc2c(c1)OCO2)Cc1ccccc1	–	–	–	45	–	–
O=C(NC1CS(=O)(=O)CC1NCc1ccco1)c1ccccc1 (stereo not given)	–	–	–	–	–	–
CSc1nnc(-c2cnccn2)n1CCCN1CCCC1=O	–	–	–	–	–	–
COC(=O)c1cc(OC)c(OC)cc1NC(=O)c1ccoc1C	·	–	3.3	–	–	–
CCCc1nc(NCc2ccco2)c(C#N)c2c1COC(C)(C)C2	–	–	–	–	–	–
CC(C)Cn1c(N)c(S(=O)(=O)c2cccs2)c2nc3ccccc3nc21	·	–	3.9	–	–	–
Cc1nn2c(c1-c1ccccc1)NC1=C(C(=O)CCC1)C2c1cccnc1 (stereo not given)	·	–	3.8	–	–	–
O=c1oc2ccccc2n1CCn1c2ccccc2c2nc3ccccc3nc21	–	9.0	–	–	–	–
Cc1cc(C)n2nc(SCc3cc(=O)n4c(C)cccc4n3)nc2n1	–	28	–	–	–	–
O=C(CCCN1CCC(O)(c2ccc(Cl)cc2)CC1)c1ccc(F)cc1	–	–	–	–	–	–
CC1(C)CC(=O)c2cnc(N3CCN(c4ccccc4)CC3)nc2C1	–	–	–	–	–	–
CCCCC1CC1C(=O)Nc1ccc(OC)c(OC)c1 (stereo not given)	–	–	–	–	–	–
O=C(NCCn1ccc2ccccc21)c1ccc2c(c1)OCO2	·	–	2.1	–	–	–
CCC(=O)Nc1ccc(-c2nc(-c3ccccc3)n(CC(=O)N3CCCCC3)n2)cc1	–	–	–	–	–	–
Cc1ccn2cc(-c3ccc(S(=O)(=O)N4CCOCC4)cc3)nc2c1	·	–	2.2	–	–	–
SMILES	Spn DPM-DC inh	Spn PMK inh	Autofluor 339	MK inhibit	Abs 340nm	NADH enzymes
CCNc1nc(C)c2cc(Br)c(=O)n(CC)c2n1	·	–	2.1	–	–	–
CCCn1c(Nc2nc3ccccc3n2C)nc2ccccc21	–	–	2.1	–	–	–
COc1ccc(CNC(=O)C(C)OC(=O)c2cccn2C)cc1 (stereo not given)	–	–	–	–	–	–
CCSc1cc(C2C(C(=O)OC)=C(C)NC3=C2C(=O)CCC3)c(C)o1 (stereo not given)	–	–	–	–	–	–
COc1ccc(-c2csc(N3CCN(C(=O)c4ccco4)CC3)n2)cc1	–	–	–	–	–	–
O=C(Cn1cnc2c(nnn2Cc2ccc(F)cc2)c1=O)N1CCCc2ccccc21	–	–	–	–	–	–
O=C1Nc2ccc(S(=O)(=O)NCCC3=CCCCC3)c3cccc1c23	·	–	3.6	–	–	–
O=C(CCCc1nc2ccccc2s1)N1CCN(S(=O)(=O)c2cccs2)CC1	–	–	–	–	–	–
CCCCn1c(SCc2cc(=O)[nH]c3ccccc23)nc2c1c(=O)n(C)c(=O)n2C	–	–	–	–	–	–
CCc1cc2c(=O)c(-c3nc4ccccc4[nH]3)coc2c(CN2CCC(C)CC2)c1O	–	–	–	–	–	–
CCn1c(C(=O)Nc2ccsc2C(=O)OC)cc2sc(Cl)cc21	·	–	2.1	–	–	–
COc1ccc2[nH]c3c(c2c1)CCn1c-3nc2ccccc2c1=O	·	–	2.2	–	–	–
